Compounds with a hit are over-represented: about 4.8% of the library has one in this group of screens.
tim23-1 inh = inhibits growth of tim23-1 mutant yeast | S. cerevisiae tim23-1 growth, BacTiter-Glo luminescence, 24 h | inhibition, % at 20 µM | 1.3% of 330,000 active;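 active = growth inhibition of the mutant yeast at or above 50%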;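 also: temperature-sensitive mutant grown at 25 °C; plate controls were DMSO-treated mutant yeast for no effect and medium wells lacking yeast for full effect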
SKKanGAS inh = SKKanGAS growth inhibition; 1.3% of 300,000 active; S. pyogenes SKKanGAS, kanamycin growth, BacTiter-Glo, 6 h; inhibition, % at 7.5 µM;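 active = mean replicate score, as percent of positive control median, at least 50; inconclusive = mean below 50 but one replicate at or above 50; inactive = mean and every replicate below 50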;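 also: strain carries kanamycin resistance gene driven by streptokinase promoter and grows in 40 µg/ml kanamycin; loss of luminescence reflects streptokinase promoter inhibition or plain growth inhibition; 0% = median of DMSO wells and 100% = positive control at its reference dose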
tim10-1 inh = inhibits growth of tim10-1 mutant yeast; S. cerevisiae tim10-1 ts strain growth, BacTiter-Glo, 24 h; inhibition, % at 20 µM; 2.2% of 330,000 active; AID 463190;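 active = inhibition of at least 40%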;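 also: mutant grown at 25 °C; 0% = DMSO wells with yeast and 100% = wells holding no yeast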
NALP1 inh = NALP1 inhibition; AID 2071; 0.61% of 280,000 active; S. cerevisiae NALP1/ASC/caspase-1 growth, X-gal OD620, 72 h; inhibition, % at 10 µM; in the data active = inhibition mostly above about 24%, no sharp cut-off; inactive = mostly below about 32%
PfHsp90 set2 = growth inhibition of yeast expressing Plasmodium Hsp90; S. cerevisiae expressing PfHsp90, BacTiter-Glo ATP, 48 h; yeast lacking PDR1 and PDR3 efflux regulators; inhibition, % at 9.4 µM; 0.32% of 310,000 active; AID 504621;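 active = every replicate shows inhibition above about 80%, whatever the replicate mean, limit read from the data; inconclusive = mean inhibition reaches the set limit but some replicate falls short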;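 also: 0% = DMSO neutral controls and 100% = 20 µM radicicol positive controls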
TIM10 inh = TIM10 yeast growth inhibition. S. cerevisiae TIM10 strain growth, BacTiter-Glo luminescence, 24 h. inhibition, % at 10 µM. 1.4% of 330,000 active;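 active = inhibition of 40% or more at the single tested concentration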;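 also: wild-type TIM10 isogenic control strain grown at permissive 25 °C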
* marks the source's active call; other numbers are inactive results; ? = inconclusive; . = not tested or not shown.

SMILES | tim23-1 inh | SKKanGAS inh | tim10-1 inh | NALP1 inh | PfHsp90 set2 | TIM10 inh
COc1ccc2c(c1)c(=O)oc1c(C)c(OCc3ccc(C(=O)O)cc3)ccc12 | . | 52* | . | 9 | -11 | .
Cc1ccccc1Oc1cc(NC(=O)CCCn2nc(C)c([N+](=O)[O-])c2C)cc([N+](=O)[O-])c1 | 24 | 23 | 8 | 23 | 12 | 9
COc1ccc(S(=O)(=O)NCCSc2ccc(Cl)cc2)cc1OC | 34 | -4 | 30 | 0 | 18 | 22
CC(=O)CCc1ccc2oc(C(=O)O)c(C)c2c1 | 3 | -3 | 1 | 17 | -19 | -15
O=[N+]([O-])c1ccc(Nc2nc(NCCO)nc(N3CCCC3)n2)cc1 | 8 | 97* | 37 | 13 | 8 | 6
COc1ccc(N)c2c1C(=O)c1ccccc1C2=O | . | 39 | . | 23 | -7 | .
CN1CCN(c2nc(-c3cccnc3)nc3scc(-c4ccccc4)c23)CC1 | 16 | -5 | 11 | 14 | -19 | 10
CCOc1ccccc1C(=O)Nc1ccc(S(=O)(=O)Nc2nccc(C)n2)cc1 | -6 | 10 | -2 | 13 | -2 | 1
Cc1c(N/N=C(\C#N)C(=O)c2ccccc2)c(=O)n(-c2ccccc2)n1C | . | 65* | . | . | 18 | .
CCn1c(=N)n(CCOc2ccc(OC)cc2)c2ccccc21 | 11 | -3 | 11 | 9 | 1 | 4
O=C(CSc1nc2ccccc2c(=O)n1CCCN1CCOCC1)NC12CC3CC(CC(C3)C1)C2 | 21 | -12 | 20 | 34* | -31 | 8
N#C/C(=C\c1ccc(O)c(Br)c1)C(=O)N1CCCCC1 | 23 | -4 | 15 | 2 | 2 | 2
Cc1ccc(C(=O)N2CCN(c3ccc(NC(=O)COc4ccccc4C)cc3)CC2)cc1 | 37 | 19 | 22 | 1 | -10 | 13
Cc1ccc(Cn2c(C(CO)Nc3nc(-c4ccc(F)cc4)cs3)nc3ccccc32)cc1 (stereo not drawn) | 9 | 80* | 28 | . | -6 | 19
COc1ccc(-c2nnc3n(CCc4ccccc4)c(=O)c4ccccc4n23)c(OC)c1 | -2 | 7 | 19 | 14 | 107* | 26
CC1(C)Cc2c(ccc3ccccc23)C(c2cc3ccccc3oc2=O)=N1 | 20 | 3 | 36 | 34* | -8 | 28
Clc1cc(CSc2ccccc2)nc(-c2ccccc2)n1 | -5 | 58* | 5 | 34 | 10 | 3
Cn1c(-c2ccsc2)c(-c2cccs2)c2cc(-c3ccc4cc[nH]c4c3)ccc21 | 14 | . | 21 | . | -17 | 1
CC(C)COCc1ccc(O)c2ncccc12 | 16 | 83* | 3 | -10 | 1 | 13
CCN(CCCn1c(SCC#N)nc2ccccc2c1=O)c1ccccc1 | 3 | 61* | 20 | 0 | 8 | 12
CC(=O)c1c(C)nc(Nc2nc(C)c3cc(C)ccc3n2)nc1C | -17 | -1 | -19 | 10 | -12 | -12
Cc1ccc(N=Cc2cccc(O)c2O)c(C)c1 | 42 | 57* | 36 | -3 | -47 | 28
Cc1cccc(Nc2nnc(-c3ccc(N4CCOCC4)c([N+](=O)[O-])c3)c3ccccc23)c1 | 26 | 59* | 20 | 13 | 11 | 23
CCN1CCCC1CNC(=O)c1ccc2c(c1)NC(=O)/C(=C\c1ccc(C)cc1)S2 (stereo not drawn) | 20 | 9 | 13 | 30 | 2 | -1
CCCOC(=O)c1ccc(NC(=O)COC)cc1 | 7 | -8 | 12 | 14 | -1 | -2
SMILES | tim23-1 inh | SKKanGAS inh | tim10-1 inh | NALP1 inh | PfHsp90 set2 | TIM10 inh
c1ccc(C2CCC3(CC2)Oc2ccccc2C2CC(c4cccnc4)=NN23)cc1 (stereo not drawn) | 14 | 7 | 10 | 32 | . | 2
Cc1cc(N/N=C/c2c(O)ccc3ccccc23)nc(-c2ccccc2O)n1 | 15 | 85* | 31 | 22 | -19 | 3
CCOC(=O)C1CCN(C2=C(NS(=O)(=O)c3ccc(Cl)cc3)C(=O)c3ccccc3C2=O)CC1 | 37 | 52* | 19 | . | 1 | 7
COc1ccc(/C=C/C(=O)NCCOc2ccccc2OC)cc1 | 23 | -7 | 4 | 35 | 6 | -6
O=C(N/N=C/c1ccc(OC(=O)c2cccs2)cc1)c1ccc(F)cc1 | -24 | 1 | 5 | 7 | 0 | -15
CCCCc1cc(=O)oc2c(CN(CC)CC)c(O)c(Cl)cc12 | -8 | 3 | -4 | 4 | -7 | -7
C=CCn1c(COc2ccccc2)nnc1SCC(=O)C(C)(C)C | 17 | -1 | 6 | 4 | -17 | -15
Cc1ccc(C(=O)CCC(=O)N2CCC(C(N)=O)CC2)cc1 | 5 | 15 | 1 | 2 | 2 | -1
Cc1csc(NC(=O)c2ccc3ccccc3n2)n1 | 8 | 60* | 16 | 10 | -26 | 26
CCCCn1c(N)c(N(CCOC)C(=O)CCNC(=O)c2ccc(Cl)cc2)c(=O)[nH]c1=O | -2 | -7 | -4 | . | . | 5
OCC1CCCN(Cc2ccc(-c3ccccc3)cc2)C1 (stereo not drawn) | 3 | 0 | -38 | 34* | -7 | -17
CCCn1c(=O)c(C(=O)N/N=C/c2ccc(F)cc2)c(O)c2ccccc21 | -10 | 103* | -26 | 16 | 42 | -29
O=C(CNc1cccc2ccccc12)N/N=C/c1ccc(OC(=O)/C=C/c2ccco2)cc1 | . | 1 | . | 24 | 7 | .
O=C(N/N=C/c1cc(Br)ccc1O)C(=O)Nc1ccccc1OC(F)(F)C(F)F | . | 103* | . | 17 | -20 | .
Cc1cc(N2CCOCC2)n2nc(C)c(-c3ccccc3)c2n1 | 38 | . | 29 | 18 | -117 | 6
Cc1ccc(NC(=O)c2nc[nH]c2C(=O)N[C@@H](C)c2ccccc2)cc1 | 48 | 66* | 36 | 7 | . | 31
Cc1cc(C)c(C)c(OCCNCc2ccccc2)c1 | 19 | 0 | 20 | 41 | 11 | 8
O=C(CNC(=O)C1CCCC1)Nc1ccccc1Br | 15 | . | 5 | . | -73 | 3
CCOC(=O)/C(=N\Nc1ccc(OC)cc1)c1csc(Nc2ccccc2)n1 | 37 | 60* | 23 | -13 | -54 | 34
COc1cc2nc(=S)n3[nH]c(CCn4nc(C)cc4C)nc3c2cc1OC | -1 | 51* | 13 | 2 | -3 | 7
COc1ccccc1NC(=O)c1cc2cc(Br)ccc2cc1O | . | 53* | . | 20 | -4 | .
COc1ccccc1C1=NOC(COc2ccc3c(C)cc(=O)oc3c2)C1 (stereo not drawn) | 27 | 5 | 13 | 40* | -2 | -9
COc1ccccc1NC(=O)Cc1csc(NC(=S)Nc2ccccc2)n1 | 11 | 48 | 24 | -9 | . | 24
CCN(CC)c1ccc(NC(=O)c2cccc(C)c2OC)c(C)c1 | 16 | . | 25 | 29* | -33 | 9

Source: PubChem
